Laboratory results: PubChem BioAssay (NCATS)
Results filed as inconclusive are left out. Calls follow the shape of the dose curve; as a rule, active = well fitted inhibition curve with a large enough effect; inconclusive = small, poorly fitted or top-dose-only effect; inactive = flat fitted curve, though single readings scatter.

target: Ubiquitin carboxyl-terminal hydrolase 1 (Homo sapiens) (UniProt O94782); assay: Inhibitors of USP1/UAF1: Pilot qHTS (AID 504865); details: purified USP1/UAF1, Ub-rhodamine cleavage fluorescence; series mostly up to 54.9 µM; activity change, negative = inhibition: at the top concentration;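 also: rhodamine fluorescence freed from ubiquitin-rhodamine substrate followed over time; top concentration of the series differs between compounds; nearly all actives have a fitted effect of over 35% in size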
Sequence (O94782 whole entry, looked up): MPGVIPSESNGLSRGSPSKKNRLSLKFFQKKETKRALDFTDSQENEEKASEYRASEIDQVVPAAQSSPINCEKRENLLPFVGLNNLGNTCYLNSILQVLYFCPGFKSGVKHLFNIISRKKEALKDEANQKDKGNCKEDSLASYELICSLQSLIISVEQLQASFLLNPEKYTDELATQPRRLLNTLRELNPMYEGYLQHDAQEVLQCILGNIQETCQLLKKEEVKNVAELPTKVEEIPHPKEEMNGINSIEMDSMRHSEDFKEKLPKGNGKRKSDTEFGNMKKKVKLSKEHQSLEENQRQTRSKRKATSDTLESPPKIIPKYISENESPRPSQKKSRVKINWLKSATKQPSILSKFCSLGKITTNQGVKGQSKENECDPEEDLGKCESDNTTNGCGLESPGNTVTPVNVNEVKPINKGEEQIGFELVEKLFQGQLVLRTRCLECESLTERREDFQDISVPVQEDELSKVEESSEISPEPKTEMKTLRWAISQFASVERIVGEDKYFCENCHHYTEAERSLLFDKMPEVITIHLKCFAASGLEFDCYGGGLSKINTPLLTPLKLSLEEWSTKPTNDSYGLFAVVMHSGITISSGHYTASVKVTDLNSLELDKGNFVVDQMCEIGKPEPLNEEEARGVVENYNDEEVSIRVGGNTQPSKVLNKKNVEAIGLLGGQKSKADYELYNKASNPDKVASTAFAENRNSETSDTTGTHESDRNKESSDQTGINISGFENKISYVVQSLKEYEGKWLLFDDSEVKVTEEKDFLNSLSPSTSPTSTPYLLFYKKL
Outline: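 Deubiquitinase activity followed as kinetic rhodamine fluorescence release from 150 nM Ub-Rho. 1 nM USP1/UAF1 with compound, after 15 min room-temperature preincubation, in HEPES pH 7.8 buffer containing TCEP, EDTA, BSA and Tween-20.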
% is scaled to controls: 0 for no effect and ±100 for the full control effect.

Activity change, negative = inhibition, inactive:
CN(C)Cc1ccccc1-c1cc(N(C)Cc2ccco2)ncn1 -4.44%
c1cncc(-c2cncnc2NC2CCNCC2)c1 -12%
Cn1cc(-c2nc3cnc(Oc4ccccc4)nc3n(C)c2=O)c2ccccc21 -4.88%
CN(C)c1ncc2nc(-c3ccccc3)c(=O)n(-c3ccccc3)c2n1 -13.8%
CN1CCN(c2ncc3nc(-c4cc(F)cc(F)c4)c(=O)n(C4CC4)c3n2)CC1 -15.6%
O=c1c(-c2ccc(F)cc2)nc2cnc(N3CCNCC3)nc2n1Cc1ccc(F)cc1 -22.8%
O=c1c(-c2cc(F)cc(F)c2)nc2cncnc2n1-c1ccccc1 -8.84%
CN(Cc1ccco1)c1ncncc1-c1ccccc1Cl -7.32%
O=c1cnc2cnc(N3CCOCC3)nc2n1CCc1ccccc1 -13.5%
CN1CCN(c2ncncc2-c2ccc(C(=O)N(C)C)cc2)CC1 -7.29%
CC(=O)NCCNc1ncncc1-c1ccccc1C -5.05%
COCCn1c(=O)cnc2cnc(Oc3ccccc3)nc21 -10.5%
COCCn1c(=O)c(-c2ccc(Cl)cc2)nc2cnc(Oc3cccc(Cl)c3)nc21 -12.7%
COc1ccc(CNc2ccnc(-c3ccc4c(c3)OCO4)n2)c(OC)c1 -36.8%
COc1ncc2nc(-c3cc(F)cc(F)c3)c(=O)n(C)c2n1 -5.33%
COc1cccc(Nc2ncc3nc(-c4ccccc4)c(=O)n(Cc4cccs4)c3n2)c1 -4.2%
COc1ccc(-c2nc3cnc(N4CCN(C)CC4)nc3n(Cc3ccc(F)cc3)c2=O)cc1 -8.73%
COCCn1c(=O)c(-c2cc(F)cc(F)c2)nc2cnc(N3CCOCC3)nc21 -5.08%
CN(C)c1ncnc2ccc(-c3cccnc3)cc12 -13.5%
CCNc1ncc2nc(-c3cn(C)c4ccccc34)c(=O)n(Cc3cccc(OC)c3)c2n1 -7.17%
COc1ccc(Oc2ncc3nc(C)c(=O)n(-c4ccccc4)c3n2)cc1 -9.96%
CN(C)Cc1ccccc1-c1nc(NCc2cccs2)c2ccccc2n1 -11.2%
CN(Cc1ccco1)c1ncncc1-c1cccc(C#N)c1 -6.74%
O=c1c(-c2ccc(F)cc2)nc2cnc(N3CCOCC3)nc2n1Cc1cccs1 -6.66%
CCNc1ncc2nc(-c3ccc(Cl)cc3)c(=O)n(C[C@H]3CCCO3)c2n1 -13.4%
COc1ccc(-n2c(=O)c(-c3cccs3)nc3cnc(N(C)C)nc32)cc1 -8.64%
Cn1cc(-c2nc3cnc(Oc4ccccc4)nc3n(C3CC3)c2=O)c2ccccc21 -8.07%
O=c1c(-c2cccs2)nc2cnc(N3CCOCC3)nc2n1Cc1ccc(F)cc1 -8.27%
O=c1c(-c2ccc(F)cc2)nc2cnc(Nc3ccccc3)nc2n1C[C@H]1CCCO1 -1.52%
O=c1c(-c2cc(F)cc(F)c2)nc2cncnc2n1Cc1ccccc1 -17.8%
c1ccc(Nc2cc(-c3ccoc3)ncn2)cc1 -13.7%
COc1ccc(Oc2ncc3nc(-c4cn(C)c5ccccc45)c(=O)n(C4CC4)c3n2)cc1 -8.68%
COCCNc1ncncc1-c1c(C)noc1C -6.27%
Cc1noc(C)c1-c1ccc2ncnc(Nc3ccc(F)cc3)c2c1 -13.1%
O=c1c(-c2cccs2)nc2cnc(N3CCOCC3)nc2n1Cc1cccs1 -7.92%
Cc1noc(C)c1-c1ccc2ncnc(N(C)C)c2c1 -12.3%
CC(=O)NCCNc1ncnc2ccc(-c3c(C)noc3C)cc12 -8.95%
CN(C)c1ncc2nc(-c3cn(C)c4ccccc34)c(=O)n(C[C@H]3CCCO3)c2n1 -14.8%
CN1CCN(c2ncc3nc(-c4ccc(Cl)cc4)c(=O)n(Cc4cccs4)c3n2)CC1 -7.45%
CN(Cc1ccco1)c1ncncc1-c1ccoc1 -10.6%
